Set-up in all cases: scale not given: direction of the effect not stated beside the values
In assay [1] the target is Protein translocase subunit SecA (Escherichia coli (strain K12)) (UniProt P10408). Put plainly: Assay to Identify E. coli SecA ATPase Inhibitors. Particulars: 30 µM. It is filed as functional.
For assay [2], the target named is T1, Ubiquitin-activating enzyme e1, putative (Leishmania donovani (strain BPK282A1)) (UniProt E9BSI1).
T1 sequence (whole entry): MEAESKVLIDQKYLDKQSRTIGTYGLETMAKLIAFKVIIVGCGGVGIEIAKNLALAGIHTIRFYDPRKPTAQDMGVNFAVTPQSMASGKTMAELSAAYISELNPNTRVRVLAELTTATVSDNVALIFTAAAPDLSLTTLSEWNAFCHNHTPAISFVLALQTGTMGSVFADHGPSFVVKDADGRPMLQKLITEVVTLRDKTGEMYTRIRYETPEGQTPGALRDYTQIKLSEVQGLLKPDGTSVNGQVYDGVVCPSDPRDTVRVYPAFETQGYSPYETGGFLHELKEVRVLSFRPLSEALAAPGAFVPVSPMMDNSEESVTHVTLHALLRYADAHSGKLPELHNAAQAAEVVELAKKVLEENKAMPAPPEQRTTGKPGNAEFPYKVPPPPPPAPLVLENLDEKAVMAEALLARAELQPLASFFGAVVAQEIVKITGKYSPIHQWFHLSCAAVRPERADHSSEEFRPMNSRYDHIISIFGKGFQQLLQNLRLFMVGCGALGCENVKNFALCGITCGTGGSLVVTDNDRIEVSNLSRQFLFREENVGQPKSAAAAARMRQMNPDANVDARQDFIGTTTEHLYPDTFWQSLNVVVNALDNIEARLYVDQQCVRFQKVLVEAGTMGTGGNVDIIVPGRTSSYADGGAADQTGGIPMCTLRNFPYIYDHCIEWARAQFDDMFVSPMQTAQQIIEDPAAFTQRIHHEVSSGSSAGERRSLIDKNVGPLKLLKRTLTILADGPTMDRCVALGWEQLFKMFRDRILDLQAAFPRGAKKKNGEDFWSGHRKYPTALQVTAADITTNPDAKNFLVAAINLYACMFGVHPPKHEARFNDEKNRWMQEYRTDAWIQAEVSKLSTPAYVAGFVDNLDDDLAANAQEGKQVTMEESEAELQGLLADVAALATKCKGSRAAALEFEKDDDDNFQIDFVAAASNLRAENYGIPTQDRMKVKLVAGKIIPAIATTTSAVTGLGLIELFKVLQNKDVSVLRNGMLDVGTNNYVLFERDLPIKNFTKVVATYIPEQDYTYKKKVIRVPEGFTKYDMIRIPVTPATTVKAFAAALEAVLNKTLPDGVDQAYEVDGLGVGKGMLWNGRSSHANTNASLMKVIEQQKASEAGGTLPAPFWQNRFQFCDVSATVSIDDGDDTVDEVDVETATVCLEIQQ
Put plainly: Leishmania donovani Ubiquitin Activating Enzyme (LdE1). It is filed as functional. As to conditions: 30 µM.

The target in assay [3] is AMP-activated protein kinase, AMPK (Homo sapiens) (UniProt P54646+O43741+P54619+Q9UGJ0+Q9Y478+Q13131+Q9UGI9). The assay is described as follows: AMP-dependent Kinase enzyme assay. An in vitro enzyme assay that detects ADP turnover that is directly proportional to AMPK activity. This uses naive AMPK that is activated during the assay with MK-8722. It is filed as functional. As to conditions: 30 µM.

The target of assay [4] is Sialic acid-binding Ig-like lectin 9 (Homo sapiens) (UniProt Q9Y336). Put plainly: Hs-Siglec9 ALPHAscreen SOP 20170721. Particulars: 10 µM.
The next assay has as its system Trypanosoma cruzi. Put plainly: Trypanosoma cruzi phosphomannomutase and mannose-1-phosphate guanylyltransferase assay. It is filed as functional. As to conditions: 10 µM.
The target in assay [5] is T2, Arginase-2, mitochondrial (Homo sapiens) (UniProt P78540).
T2 sequence (whole entry): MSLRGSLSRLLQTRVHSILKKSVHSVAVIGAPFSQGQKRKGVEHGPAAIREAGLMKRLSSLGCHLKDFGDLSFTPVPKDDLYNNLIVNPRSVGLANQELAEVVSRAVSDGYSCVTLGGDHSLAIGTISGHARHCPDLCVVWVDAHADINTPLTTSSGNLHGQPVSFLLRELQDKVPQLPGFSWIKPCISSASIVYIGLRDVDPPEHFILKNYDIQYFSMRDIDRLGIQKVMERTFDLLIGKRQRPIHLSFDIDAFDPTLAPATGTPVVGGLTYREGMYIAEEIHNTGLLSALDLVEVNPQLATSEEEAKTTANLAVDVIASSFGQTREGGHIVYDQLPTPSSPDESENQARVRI
Put plainly: in vitro enzyme assay to detect the production of urea directly proportional to the activity of Arginase II. Also: in the data most compounds retested in dose-response had high values. It is filed as functional. As to conditions: 33.3 µM.

Assay [6] addresses T3, Proteasome subunit beta (Trypanosoma cruzi) (UniProt O96673).
T3 sequence (whole entry): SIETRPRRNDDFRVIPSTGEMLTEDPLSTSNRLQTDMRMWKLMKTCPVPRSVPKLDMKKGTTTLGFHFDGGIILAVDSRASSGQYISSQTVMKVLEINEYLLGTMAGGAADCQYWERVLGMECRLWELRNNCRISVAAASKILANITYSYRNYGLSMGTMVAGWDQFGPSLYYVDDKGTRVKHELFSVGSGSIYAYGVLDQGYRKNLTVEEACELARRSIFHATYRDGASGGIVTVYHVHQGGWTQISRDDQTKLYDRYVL
The assay is described as follows: Trypanosoma cruzi proteasome chymotrypsin-like activity (TcProtChymo) assay. Also: in the data most compounds retested in dose-response had high values. It is filed as functional. Particulars: 9.37 µM.

The species named for the next assay is Homo sapiens. Put plainly: To identify inhibition of the IFN signalling (Jak-Stat) pathway via expression of an eGFP reporter gene under the control of an IFN-stimulated response element (ISRE) containing MxA promoter. The assay is classed as functional. As to conditions: 30 µM.
Assay [7] has as its target T4, Tyrosyl-tRNA synthetase, putative (Trypanosoma cruzi (strain CL Brener)) (UniProt Q4DSP6).
T4 sequence (whole entry): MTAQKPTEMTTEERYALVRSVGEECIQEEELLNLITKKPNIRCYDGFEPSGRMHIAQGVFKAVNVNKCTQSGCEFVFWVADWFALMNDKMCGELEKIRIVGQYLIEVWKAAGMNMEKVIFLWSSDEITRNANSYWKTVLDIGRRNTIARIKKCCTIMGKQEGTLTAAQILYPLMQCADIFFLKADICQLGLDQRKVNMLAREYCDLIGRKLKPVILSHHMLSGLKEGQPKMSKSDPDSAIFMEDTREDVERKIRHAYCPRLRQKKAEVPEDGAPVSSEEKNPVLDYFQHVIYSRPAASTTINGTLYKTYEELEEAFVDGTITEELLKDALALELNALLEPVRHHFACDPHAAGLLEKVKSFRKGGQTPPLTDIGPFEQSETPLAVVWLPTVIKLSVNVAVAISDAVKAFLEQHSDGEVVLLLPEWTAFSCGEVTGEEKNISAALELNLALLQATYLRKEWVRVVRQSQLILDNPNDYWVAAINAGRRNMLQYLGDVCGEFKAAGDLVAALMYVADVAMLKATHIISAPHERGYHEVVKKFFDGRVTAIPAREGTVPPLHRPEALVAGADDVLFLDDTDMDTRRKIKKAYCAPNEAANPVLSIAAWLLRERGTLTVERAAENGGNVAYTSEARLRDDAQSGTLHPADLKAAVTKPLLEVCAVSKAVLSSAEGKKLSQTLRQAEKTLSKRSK
Put plainly: Trypanosoma cruzi tyrosyl tRNA synthetase (TcYRS) _High Tyrosine SOP. Also: in the data most compounds retested in dose-response had high values. It is filed as functional. As to conditions: 30 µM.

Assay [8] deals with T4, Tyrosyl-tRNA synthetase, putative (Trypanosoma cruzi (strain CL Brener)). The assay is described as follows: Trypanosoma cruzi tyrosyl tRNA synthetase (TcYRS) SOP. It is filed as functional. Particulars: 30 µM.
The target in assay [9] is Chromo domain-containing protein 1 (Saccharomyces cerevisiae (strain ATCC 204508 / S288c) (Baker's yeast)) (UniProt P32657). Put plainly: ScCHD-1 Enzyme Inhibition Assay. Also: in the data most compounds retested in dose-response had high values. It is filed as functional. Particulars: 30 µM.

For some of these results: Potency and affinity values are given separately.

Chromo domain-containing protein 1 (Saccharomyces cerevisiae (strain ATCC 204508 / S288c) (Baker's yeast)), sequence (P32657 whole entry, the tested form may be a part): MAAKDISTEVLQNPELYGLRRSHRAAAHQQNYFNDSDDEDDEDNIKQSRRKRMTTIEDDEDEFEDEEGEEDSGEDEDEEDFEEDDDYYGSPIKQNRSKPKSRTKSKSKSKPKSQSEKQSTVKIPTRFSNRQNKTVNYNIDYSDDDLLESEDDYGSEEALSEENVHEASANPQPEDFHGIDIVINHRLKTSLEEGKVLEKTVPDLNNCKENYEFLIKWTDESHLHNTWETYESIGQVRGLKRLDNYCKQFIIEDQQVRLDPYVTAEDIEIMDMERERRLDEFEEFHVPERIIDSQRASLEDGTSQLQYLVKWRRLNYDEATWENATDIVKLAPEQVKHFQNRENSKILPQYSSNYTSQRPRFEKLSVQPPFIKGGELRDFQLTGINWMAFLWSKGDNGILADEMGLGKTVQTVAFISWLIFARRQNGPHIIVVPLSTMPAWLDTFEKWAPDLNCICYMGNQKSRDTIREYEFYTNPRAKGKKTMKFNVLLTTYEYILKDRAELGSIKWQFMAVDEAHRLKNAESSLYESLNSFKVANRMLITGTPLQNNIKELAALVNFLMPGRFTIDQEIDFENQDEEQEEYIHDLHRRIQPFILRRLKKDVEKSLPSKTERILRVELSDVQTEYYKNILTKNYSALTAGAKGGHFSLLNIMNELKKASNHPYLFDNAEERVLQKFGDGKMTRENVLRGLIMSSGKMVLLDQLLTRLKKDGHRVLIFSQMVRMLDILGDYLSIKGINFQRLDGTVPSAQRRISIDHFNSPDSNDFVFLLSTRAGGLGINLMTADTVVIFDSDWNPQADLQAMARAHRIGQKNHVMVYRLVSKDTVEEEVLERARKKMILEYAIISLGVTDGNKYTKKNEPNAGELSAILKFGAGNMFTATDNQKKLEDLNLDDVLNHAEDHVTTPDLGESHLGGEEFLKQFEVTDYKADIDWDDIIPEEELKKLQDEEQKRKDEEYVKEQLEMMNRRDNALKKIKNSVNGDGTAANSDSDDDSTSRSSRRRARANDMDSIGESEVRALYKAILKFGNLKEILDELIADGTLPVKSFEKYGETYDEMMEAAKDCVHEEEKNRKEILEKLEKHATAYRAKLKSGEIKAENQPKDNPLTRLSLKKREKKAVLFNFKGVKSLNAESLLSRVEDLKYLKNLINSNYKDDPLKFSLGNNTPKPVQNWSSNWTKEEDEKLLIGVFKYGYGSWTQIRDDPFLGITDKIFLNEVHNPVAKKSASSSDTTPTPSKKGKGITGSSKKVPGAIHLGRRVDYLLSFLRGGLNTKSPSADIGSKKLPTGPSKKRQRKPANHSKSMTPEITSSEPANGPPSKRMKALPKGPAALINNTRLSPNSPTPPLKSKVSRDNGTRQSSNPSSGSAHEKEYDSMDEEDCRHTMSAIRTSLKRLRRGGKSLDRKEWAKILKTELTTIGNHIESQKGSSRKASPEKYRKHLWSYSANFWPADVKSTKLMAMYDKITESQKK
Sialic acid-binding Ig-like lectin 9 (Homo sapiens), sequence (Q9Y336 whole entry): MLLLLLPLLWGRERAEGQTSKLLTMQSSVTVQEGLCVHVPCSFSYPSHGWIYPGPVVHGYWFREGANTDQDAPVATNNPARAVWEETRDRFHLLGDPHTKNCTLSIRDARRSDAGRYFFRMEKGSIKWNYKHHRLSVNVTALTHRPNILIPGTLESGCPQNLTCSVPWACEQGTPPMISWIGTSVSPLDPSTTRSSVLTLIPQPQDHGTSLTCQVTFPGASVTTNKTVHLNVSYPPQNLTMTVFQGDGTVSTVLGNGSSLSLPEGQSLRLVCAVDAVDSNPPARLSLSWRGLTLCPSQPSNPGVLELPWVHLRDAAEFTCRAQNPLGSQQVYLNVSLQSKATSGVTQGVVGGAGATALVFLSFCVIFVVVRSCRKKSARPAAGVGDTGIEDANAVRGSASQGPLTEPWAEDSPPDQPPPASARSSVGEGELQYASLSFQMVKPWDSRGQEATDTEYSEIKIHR
Protein translocase subunit SecA (Escherichia coli (strain K12)), sequence (P10408 whole entry): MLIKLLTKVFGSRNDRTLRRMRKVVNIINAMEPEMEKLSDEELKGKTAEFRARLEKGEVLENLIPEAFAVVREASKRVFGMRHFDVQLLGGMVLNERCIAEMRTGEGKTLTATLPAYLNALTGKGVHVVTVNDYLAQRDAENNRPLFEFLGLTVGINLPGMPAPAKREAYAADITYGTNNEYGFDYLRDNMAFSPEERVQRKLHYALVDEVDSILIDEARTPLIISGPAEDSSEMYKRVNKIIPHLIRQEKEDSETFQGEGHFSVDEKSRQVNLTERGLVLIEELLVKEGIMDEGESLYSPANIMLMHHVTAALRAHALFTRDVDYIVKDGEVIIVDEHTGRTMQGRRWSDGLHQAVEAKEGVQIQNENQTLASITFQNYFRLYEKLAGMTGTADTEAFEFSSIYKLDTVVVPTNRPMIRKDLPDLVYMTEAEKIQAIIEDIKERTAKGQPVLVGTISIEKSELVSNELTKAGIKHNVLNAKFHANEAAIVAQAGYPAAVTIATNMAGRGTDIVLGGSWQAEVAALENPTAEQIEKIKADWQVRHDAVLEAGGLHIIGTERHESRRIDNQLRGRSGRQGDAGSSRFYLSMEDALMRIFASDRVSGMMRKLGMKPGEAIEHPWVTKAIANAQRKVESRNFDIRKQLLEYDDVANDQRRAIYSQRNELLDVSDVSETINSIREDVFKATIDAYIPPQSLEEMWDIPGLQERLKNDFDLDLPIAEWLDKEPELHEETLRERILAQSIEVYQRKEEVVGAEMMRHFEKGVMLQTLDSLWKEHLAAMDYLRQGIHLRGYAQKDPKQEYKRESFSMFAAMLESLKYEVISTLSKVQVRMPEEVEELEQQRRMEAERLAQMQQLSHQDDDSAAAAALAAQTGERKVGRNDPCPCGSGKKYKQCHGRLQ

In the case of `CSc1ncc(C(=O)N2C[C@H]3CC[C@@H]2CN(Cc2ccccc2)C3)cn1`, the Percent Effect is 0.697% in assay [1]; 2.74% in [2]; 22.7% in assay [3]; -2.06% in assay [4]; -6.66% in the assay with Trypanosoma cruzi; 2.27% in [5]. In addition, the Percent Effect in assay [6] was 11%; in the assay filed under Homo sapiens, 4.63%; in assay [7], 6.45%; in assay [8] it was 10%; in [9], 0.291%.

With `Cc1nc(CN2CCCC(N(C)CCc3cccs3)C2)no1` (stereo unspecified), the Percent Effect in [1] was -2.72%; in [2] it was 12.5%; in [3], -8.86%; in assay [4] it was 8.38%; with Trypanosoma cruzi, -1.65%; in assay [5], 2.21%. The Percent Effect is 11.4% in [6]; 10.9% in the assay filed under Homo sapiens; 7.37% in assay [7]; 2.56% in assay [8]; -2.19% in assay [9].

On to `CCN(Cc1cccc(Cl)c1)Cc1nc2c(cnn2C)c(=O)[nH]1`, for which the Percent Effect in assay [1] is -5.2%; in [2], 15.6%; in assay [3] it was 3.13%; in assay [4], -4.85%; in the assay on Trypanosoma cruzi it was -0.49%; in [5], -1.47%. Moreover, the Percent Effect in [6] is 15.4%; in the assay listed under Homo sapiens, -5.75%; in [7], 3.81%; in assay [8], 18.8%; in assay [9], -17.4%.

`Cc1ccccc1C1(C(=O)NCCN2CCCC2)CCOCC1`: the Percent Effect is -0.0334% in [1]; 10.8% in [2]; -6.54% in assay [3]; -0.683% in assay [4]; -0.283% in the assay with Trypanosoma cruzi; -8.42% in assay [5]. For the same compound, the Percent Effect in assay [6] was 16.2%; in the assay listed under Homo sapiens, 20.7%; in assay [7], 9.36%; in assay [8], 18.5%; in assay [9] it was -8.78%.

`CCCNC(=O)C1CCN(Cc2csc(C(C)(C)C)n2)CC1`: the Percent Effect in assay [1] is -0.61%; in assay [2], 10.1%; in [3], -4.65%; in [4], -1.57%; with Trypanosoma cruzi, -4.44%; in [5] it was 6.08%. Moreover, the Percent Effect in assay [6] was 6.63%; in the assay filed under Homo sapiens it was 12.5%; in [7], -0.493%; in assay [8] it was 8.86%; in assay [9] it was -6.15%.

On to `CSc1ccc(C(CNC(=O)C2CC2)N2CCc3sccc3C2)cc1` (stereo unspecified), for which the Percent Effect was -3.4% in [1]; 5.26% in assay [2]; 1.69% in assay [3]; -0.599% in [4]; 0.876% with Trypanosoma cruzi; -2.37% in [5]. Also, the Percent Effect in assay [6] amounted to 16%; in the assay listed under Homo sapiens, 9.34%; in assay [7], 8.51%; in assay [8] it was 15.6%; in [9], 4.76%.

For `CCc1c(C)nc2cc(C3CCN(Cc4ccccc4F)C3)nn2c1O` (stereo unspecified), the Percent Effect was 0.76% in assay [1]; -14.9% in assay [2]; -7.43% in assay [3]; -10.9% in assay [4]; -2.77% with Trypanosoma cruzi; 2.09% in [5]. The Percent Effect is 20.9% in [6]; 17% in the assay filed under Homo sapiens; 4.3% in assay [7]; 9.09% in assay [8]; -7.83% in assay [9].

In the case of `CC1(C)CC(N2Cc3nc(N4CCOCC4)ncc3C2=O)CC(C)(C)N1`, the Percent Effect in assay [1] is -6.55%; in [2] it was 2.6%; in assay [3] it was 1.41%; in [4] it was 1.23%; with Trypanosoma cruzi it was -9.93%; in [5] it was 2.76%. Moreover, the Percent Effect in [6] is 10.8%; in the assay filed under Homo sapiens, 13.3%; in assay [7], 0%; in [8], -1.24%; in [9], -0.541%.

As to `CC(C)c1csc(C2CCCN(C(=O)c3ccc(=O)n(C)n3)C2)n1` (stereo unspecified), the Percent Effect in assay [1] was -2.9%; in assay [2] it was 13.5%; in assay [3], -11.4%; in assay [4], -0.23%; in the assay on Trypanosoma cruzi it was -1.86%; in assay [5], 1.74%. The Percent Effect was 7.3% in [6]; 26% in the assay filed under Homo sapiens; 4.3% in [7]; 11.1% in assay [8]; -5.6% in assay [9].

Consider `Cc1ncsc1C(=O)N1CCCN(Cc2cscn2)CC1`, for which the Percent Effect in assay [1] was -2.64%; in assay [2] it was 5.2%; in assay [3], 1.53%; in [4] it was 0.904%; in the assay on Trypanosoma cruzi, 3.82%; in assay [5], -1.9%. Also, the Percent Effect is -3.8% in assay [6]; -3.73% in the assay listed under Homo sapiens; 6.67% in [7]; 9.41% in [8]; -14.3% in assay [9].

Consider `Cc1cc(C)c(CNC(=O)NCC2CCCN2C)c(=O)[nH]1` (stereo unspecified), for which the Percent Effect was -7.62% in [1]; 2.63% in assay [2]; -1.76% in [3]; 2.1% in assay [4]; -4.89% with Trypanosoma cruzi; -2.68% in assay [5]. Further, the Percent Effect was 4.84% in assay [6]; 25.4% in the assay filed under Homo sapiens; -4.41% in [7]; -2.44% in [8]; -2.8% in [9].

The record behind these values is ChEMBL document CHEMBL3988442, “University of Dundee, Small-Polar-MMV Screening Library” (2021).
